# Measured values as given in PubChem BioAssay AID1210 (NMMLSC, 2008).
# Calls of active or inactive are those of the source.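 The calls were made as follows: active = blocks over 70% of labeled estradiol binding at 10 µM, or over a set limit at 100 nM; inactive = the rest.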
# Molecular target: Estrogen receptor beta (Homo sapiens) (UniProt Q92731)
# Assay: displacement of fluorescent estrogen from ERbeta – cell-based, Cos7 ERbeta-GFP, flow cytometry, primary screen (AID 1210);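 also: 0% = DMSO vehicle wells and 100% = complete loss of labeled estradiol signal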
# Details: fluorescent estrogen binding, at 10 µM, stronger effect = higher value
# Sequence of Estrogen receptor beta (Homo sapiens) (Q92731 whole entry, looked up): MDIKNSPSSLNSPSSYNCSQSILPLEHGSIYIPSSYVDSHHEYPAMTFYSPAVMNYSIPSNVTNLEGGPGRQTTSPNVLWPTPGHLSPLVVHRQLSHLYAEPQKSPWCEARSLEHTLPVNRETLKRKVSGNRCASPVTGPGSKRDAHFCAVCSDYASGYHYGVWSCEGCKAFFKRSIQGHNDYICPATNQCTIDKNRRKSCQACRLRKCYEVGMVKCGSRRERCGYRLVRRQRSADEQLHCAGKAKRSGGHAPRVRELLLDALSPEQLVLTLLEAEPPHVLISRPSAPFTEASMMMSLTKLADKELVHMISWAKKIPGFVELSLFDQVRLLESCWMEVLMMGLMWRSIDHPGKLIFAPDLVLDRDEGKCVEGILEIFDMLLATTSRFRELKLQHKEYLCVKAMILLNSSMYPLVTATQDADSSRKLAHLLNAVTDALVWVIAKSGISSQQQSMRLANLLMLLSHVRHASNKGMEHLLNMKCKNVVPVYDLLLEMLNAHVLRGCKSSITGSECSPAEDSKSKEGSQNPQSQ
row,SMILES,inhibition
1,CCOc1cc2c(c([N+](=O)[O-])c1)NC(c1ccc(Br)cc1)C1CC=CC21 (configuration not stated),7% (inactive)
2,CC1(C)C=C(c2ccc(O)cc2)CC(C)(C)N1,43% (inactive)
3,COc1cccc(C2NCCc3cc(OC)c(OC)cc32)c1 (configuration not stated),15% (inactive)
4,COc1ccc2[nH]c3c(c2c1)CCNC3C1CC=C(C)CC1 (configuration not stated),22% (inactive)
5,O=C1CC(c2ccncc2)c2cc3c(cc2N1)OCCO3 (configuration not stated),14% (inactive)
6,O=C(N/N=C/c1cccc(Oc2ccc([N+](=O)[O-])cc2[N+](=O)[O-])c1)c1cncc(Br)c1,46% (inactive)
7,Nc1ccc(-c2nc3ccc([N+](=O)[O-])cc3[nH]2)cc1,61% (inactive)
8,CCCC1Nc2ccc(C(=O)O)cc2C2C=CCC12 (configuration not stated),44% (inactive)
9,CCOC(=O)c1c(N)sc2c1CC(C)(C)NC2(C)C,22% (inactive)
10,CC(C)CN(Cc1c(O)ccc2c3c(c(=O)oc12)CCC3)CC(C)C,17% (inactive)
11,O=c1oc2cc(O)c(Cl)cc2c2c1CCCC2,8% (inactive)
12,O=c1cc(-c2ccc(O)c(-c3c(O)cc(O)c4c(=O)cc(-c5ccc(O)cc5)oc34)c2)oc2cc(O)cc(O)c12,76% (active)
13,COc1cc([N+](=O)[O-])cc2c1NC(c1ccccc1Cl)C1CC=CC21 (configuration not stated),20% (inactive)
14,CCOc1cc2c(cc1OCC)C(C(CC)CC)NCC2 (configuration not stated),10% (inactive)
15,CCCCc1cc2c(=O)c(-c3ccccn3)coc2cc1O,18% (inactive)
16,Cc1ccc(-c2nn3c(C)nnc3s2)cc1NC(=O)COc1ccc(Cl)cc1,24% (inactive)
17,Nc1c(Cl)cc(Cl)cc1C(=O)OCC(=O)NC1CC1,42% (inactive)
